High-throughput results from PubChem BioAssay.
The list is not random: actives were taken first. Their share in the collection is about 6.2%.
ATXN2 expr inh – Primary qHTS for Inhibitors of ATXN expression | HEK-293 ATXN2-luciferase reporter, luminescence, 24 h | 360,000 tested, 0.72% active | AID 1745845, 2022 | Potency, µM (doses to about 57 µM), most hits filed as inhibitors; further: nearly all actives have a fitted effect of over 55% in size
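qHTS (up to 57 uM final) was run with 24 h compound exposure of reporter cells at 37 °C. Each well was multiplexed: SteadyGlo luminescence measured ATXN2-luciferase expression after a fluorogenic Gly-Phe-AFC viability readout (25 uM final).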
KB-V1 cytotox – qHTS assay for MDR1-selective chemotherapeutics: Primary screen using the drug-selected MDR subline cells KB-V1; KB-V1 MDR cells viability, CellTiter-Glo, 72 h; Potency, µM (highest dose often 46.1 µM), hits mostly cytotoxic; 400,000 tested, 3.4% active; further: nearly all actives have a fitted effect of over 60% in size
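KB-V1 cells (P-gp-expressing MDR subline of KB-3-1) in phenol-red-free DMEM with 10% FBS were exposed to library compounds over a concentration series for 72 h at 37 degrees C. Viability read by CellTiter-Glo luminescence; concentration-effect curves fitted after normalization.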
KB-3-1 tox – qHTS assay for MDR1-selective chemotherapeutics: Primary screen using the parental adenocarcinoma cell KB-3-1 | Potency, µM (series often up to 46.1 µM), hits mostly cytotoxic | 400,000 tested, 1.4% active | AID 1347075, 2019 | KB-3-1 viability, CellTiter-Glo ATP luminescence, 72 h; further: nearly all actives have a fitted effect of over 60% in size
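Luminescent ATP read-out (CellTiter-Glo) measures survival of drug-naive KB-3-1 cells after 72 h compound exposure at 37 °C. Titration series was screened from lowest to highest concentration, with DMSO vehicle plates as background controls.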
HT1080 IDH1KD tx – qHTS for induction of synthetic lethality in tumor cells producing 2HG: qHTS for the HT-1080-IDH1KD cell line; Potency, µM (series often up to 46.1 µM), hits mostly cytotoxic; 360,000 tested, 2% active; HT-1080 IDH1 knockdown viability, ATP luminescence, 48 h
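Viability of IDH1-knockdown HT-1080 fibrosarcoma cells was assessed by CellTiter-Glo after 48 h at 37 °C with titrated compound; concentration-effect curves were classified by fit quality and response size.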
ATXN viability – Viability Counterscreen for Primary qHTS for Inhibitors of ATXN expression | S2 cells (HEK-293 line with an ATXN2-luciferase reporter) viability, CellTiter-Fluor protease fluorescence, 24 h | Potency, µM (series often up to 56.7 µM), most hits filed as cytotoxic | 400,000 tested, 0.49% active | AID 651635, 2014; further: nearly all actives have a fitted effect of over 40% in size
HT1080-NT tox – qHTS for induction of synthetic lethality in tumor cells producing 2HG: qHTS for the HT-1080-NT fibrosarcoma cell line | HT-1080-NT fibrosarcoma viability, CellTiter-Glo ATP luminescence, 48 h | Potency, µM (doses to about 46.1 µM), usual class: cytotoxic | 360,000 tested, 1.6% active | AID 686970, 2013;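 further: NT is the 2HG producing partner of a matched IDH1 knockdown line; nearly all actives have a fitted effect of over 55% in size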
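Viability by CellTiter-Glo luminescence after 48 h compound exposure at 37C of HT-1080-NT cells (750/well, RPMI, 5% FBS). % activity scaled between DMSO wells and medium-only wells, then curve-fitted and categorized by curve class.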
A number is an active result; i = inactive; ? = inconclusive; nt = not tested or not shown. The call rests on the fitted dose curve; in most records, active means well fitted curve in the direction sought with a large enough effect; inconclusive means small, poorly fitted or top-dose-only effect, or another doubt; inactive means no such curve, though single readings can be large; an effect the other way counts as inactive or inconclusive.

SMILES	ATXN2 expr inh	KB-V1 cytotox	KB-3-1 tox	HT1080 IDH1KD tx	ATXN viability	HT1080-NT tox
Cc1ccc(S(=O)(=O)N(C)Cc2ccc(C(=O)NN=C(CC(C)C)CC(C)C)cc2)cc1	i	2.3µM	?	i	?	i
CNC(=O)c1ccc(NC(=O)CCc2c(C)noc2C)cc1	nt	i	i	i	i	i
CCN(CC)S(=O)(=O)c1ccc(OC)c(NC(=O)CSc2cc(Cl)ccc2Cl)c1	i	13µM	i	i	i	i
CCN(Cc1ccccc1)C(c1cccc(C#N)c1)c1nnnn1C(C)(C)C (stereo unspecified)	i	13µM	i	?	i	i
COc1cc2nc(NCCc3ccc(Cl)cc3)n3nc(-c4ccccc4)nc3c2cc1OC	i	i	i	nt	i	nt
CC(C)(C)OC(=O)N1CCC(c2c(C(=O)NCCN3CCOCC3)cnn2-c2ccc(F)cc2F)CC1	nt	?	i	nt	nt	nt
CC1(C)Cc2c(sc3nnn(CC(=O)Nc4ccccc4)c(=O)c23)CO1	i	i	i	i	i	i
CCCc1nnc(NC(=O)Nc2ccccc2OC)s1	i	18µM	i	i	i	i
Cc1ccc(S(=O)(=O)N2CCN(C(=O)CN3CCc4ccccc4C3)CC2)cc1	i	4.11µM	i	i	i	i
Cc1ccc(S(=O)(=O)Nc2cccc3ncccc23)cc1	i	?	i	i	i	i
COc1cc(CNCCO)cc(Cl)c1OCc1ccc(Cl)cc1Cl	15.8µM	i	i	16.4µM	35.5µM	20.6µM
Cc1ccc(CNC(=O)c2cc(C3CC3)nc3c2c(C)nn3-c2cccc(Cl)c2C)cc1	i	?	i	nt	i	nt
Cc1cc(Cl)ccc1OCC(=O)OCC(=O)NC1CCS(=O)(=O)C1 (stereo unspecified)	i	i	i	i	i	i
C[C@H](CO)N1C[C@H](C)[C@@H](CN(C)Cc2ccc(-c3ccccc3)cc2)Oc2c(NS(=O)(=O)c3cccs3)cccc2C1=O	?	i	i	i	?	i
CCN1CCc2c(sc(NC(=O)c3ccc(S(=O)(=O)N(CC)c4ccccc4)cc3)c2C(N)=O)C1	i	?	?	5.8µM	i	18µM
O=C(COc1ccccc1F)Nc1ccc2nc(SCCOc3ccccc3)sc2c1	i	i	i	nt	i	nt
Cc1[nH]c2ccccc2c1C(=O)Cn1c(=O)oc2ccccc21	i	16.4µM	i	?	?	i
CN(C)c1ccc(/C=C/c2ccnc3ccc(O)cc23)cc1	nt	i	?	nt	nt	nt
COc1cc(C=CC(=O)c2cc(OC)c(OC)c(OC)c2)cc(OC)c1OC	?	?	6.51µM	23.1µM	?	?
CCCCN1C(=O)C(O)(CC(=O)c2ccco2)c2cc(Br)ccc21 (stereo unspecified)	i	i	15µM	?	?	?
C[C@H](O)[C@@H]1CN2CCc3c([nH]c4ccccc34)[C@@H]2C[C@@H]1N(C)C(=O)Nc1cccc2ccccc12	i	i	i	i	i	i
CCCCCCCCOC(=O)c1cc([N+](=O)[O-])c(Sc2ncnc3nc[nH]c23)c([N+](=O)[O-])c1	?	?	?	13µM	nt	?
CN(C)C(=O)COC(=O)c1ccccc1OCC(=O)Nc1ccc(Br)cc1	nt	i	?	nt	nt	nt
O=C(CSc1nnc(CNC(=O)C23CC4CC(CC(C4)C2)C3)n1-c1ccccc1)Nc1ccc(F)cc1	i	i	i	i	i	i
O=C1NC[C@H](Cc2ccccc2)N(C[C@H]2CCCN2C[C@H](Cc2ccccc2)N2C[C@H](Cc3ccccc3)N(CC3CCCCCC3)C(=O)C2=O)C1=O	?	i	?	?	17.8µM	?
SMILES	ATXN2 expr inh	KB-V1 cytotox	KB-3-1 tox	HT1080 IDH1KD tx	ATXN viability	HT1080-NT tox
O=C(Nc1nc2ccccc2s1)c1cc(-c2ccccc2)nn1-c1ccccc1	i	20.6µM	?	?	i	i
Cc1cccc(N(CC(=O)Nc2ccccc2F)S(C)(=O)=O)c1	i	23µM	i	i	i	i
Cc1c(NC(=O)c2cc([N+](=O)[O-])ccc2N2CCOCC2)cccc1-c1nc2ccccc2o1	i	i	?	nt	i	nt
Cc1cc(C)nc(N2CCCC(C(=O)Nc3nnc(C)s3)C2)n1 (stereo unspecified)	i	18µM	i	i	i	i
CC1=C/C(=C(\c2cc(C)c(O)c(Br)c2)c2ccccc2S(=O)(=O)O)C=C(Br)C1=O	?	?	?	?	11µM	?
COc1ccc(CN2CC(=O)N(c3ccc(C)cc3)C2=S)cc1OC	i	i	i	i	i	i
CCOC(OCC)c1cn(Cc2ccc(C(=O)c3ccccc3)cc2)nn1	i	?	18.4µM	?	i	?
CCc1nc2ccccc2c(=O)n1NC(=O)c1c(O)c2ccccc2n(CC)c1=O	i	8.2µM	?	i	i	i
O=C(C1CCCN(S(=O)(=O)c2cccc3nsnc23)C1)N1CCN(c2ccccc2F)CC1 (stereo unspecified)	i	i	i	nt	i	nt
COc1ccc(/C=C\C(=O)O[C@@H]2C(O)C(O[C@@H]3OC(C)[C@H](O[C@@H]4OCC(O[C@H]5O[C@H](CO)[C@@H](O)C(O)C5O)C(O)C4O)C(O)C3O)[C@H](OC(=O)[C@]34CCC(C)(C)C[C@@H]3C3=CCC5[C@@]6(C)CC(O)C(O[C@@H]7OC(CO)C(O)[C@H](O)[C@H]7O)[C@@](C)(C(=O)O)C6CC[C@@]5(C)[C@]3(CO)CC4)O[C@H]2C)cc1 (stereo partly specified)	7.1µM	i	i	21µM	11µM	?
Cc1nnc2c(N3CCN(c4ccc(F)cc4)CC3)nc3ccc(C(=O)c4ccccc4)cc3n12	nt	i	i	nt	nt	nt
O=C(c1ccc([N+](=O)[O-])o1)N1CCc2ccccc2C1	nt	?	i	i	i	i
CCCc1ccc(C2Sc3ccccc3NC3=C2C(=O)c2ccccc23)cc1 (stereo unspecified)	?	i	?	nt	nt	nt
Cc1ccc(C(C)C)c(OCCSc2nc(-c3ccccc3F)nc3cc(=O)[nH]n23)c1	i	i	?	nt	i	nt
O=C(Nc1ccc(Cl)cc1Cl)c1cnn2c1NC(=C1CC1)C=C2C(F)F	nt	i	?	nt	nt	nt
COc1ccc(-c2c(-c3ccc(O)cc3O)n[nH]c2C)cc1OC	i	?	?	?	i	?
Cc1cccc(-c2nn3c(=O)cc(CN4CCN(S(=O)(=O)c5ccc(Cl)cc5)CC4)nc3s2)c1	i	i	i	nt	i	nt
CCOC(=O)C1C(=O)CC(C)(O)C(C(=O)OCC)C1/C=C/c1ccccc1 (stereo unspecified)	i	18.4µM	i	i	i	i
CCOC(=O)c1ccccc1NC(=O)c1sc2ncn(Cc3cccc(F)c3)c(=O)c2c1C	i	i	i	nt	?	nt
O=c1/c(=C/c2ccccn2)sc2nc3ccccc3n12	i	i	i	i	i	i
CCOC(=O)COc1ccccc1/C=C\[N+](=O)[O-]	?	15µM	9.2µM	2.9µM	nt	8.2µM
O=C(NC(=S)Nc1ccc(N2CCCCC2)c(Cl)c1)c1ccc2c(c1)OCCO2	?	?	1.2µM	18µM	?	12µM
